# Experimental data published in the supplement of paper PMC3334620.
# Over roughly 33,000 sequences, “E-score (-0.5 to 0.5)” has its median near -0.043; the highest 2% begin near 0.37. The sample as a whole holds a higher share of the highest values than the screen did.
# Target: T1, Upc2 (UniProt Q12151)
# T1 sequence: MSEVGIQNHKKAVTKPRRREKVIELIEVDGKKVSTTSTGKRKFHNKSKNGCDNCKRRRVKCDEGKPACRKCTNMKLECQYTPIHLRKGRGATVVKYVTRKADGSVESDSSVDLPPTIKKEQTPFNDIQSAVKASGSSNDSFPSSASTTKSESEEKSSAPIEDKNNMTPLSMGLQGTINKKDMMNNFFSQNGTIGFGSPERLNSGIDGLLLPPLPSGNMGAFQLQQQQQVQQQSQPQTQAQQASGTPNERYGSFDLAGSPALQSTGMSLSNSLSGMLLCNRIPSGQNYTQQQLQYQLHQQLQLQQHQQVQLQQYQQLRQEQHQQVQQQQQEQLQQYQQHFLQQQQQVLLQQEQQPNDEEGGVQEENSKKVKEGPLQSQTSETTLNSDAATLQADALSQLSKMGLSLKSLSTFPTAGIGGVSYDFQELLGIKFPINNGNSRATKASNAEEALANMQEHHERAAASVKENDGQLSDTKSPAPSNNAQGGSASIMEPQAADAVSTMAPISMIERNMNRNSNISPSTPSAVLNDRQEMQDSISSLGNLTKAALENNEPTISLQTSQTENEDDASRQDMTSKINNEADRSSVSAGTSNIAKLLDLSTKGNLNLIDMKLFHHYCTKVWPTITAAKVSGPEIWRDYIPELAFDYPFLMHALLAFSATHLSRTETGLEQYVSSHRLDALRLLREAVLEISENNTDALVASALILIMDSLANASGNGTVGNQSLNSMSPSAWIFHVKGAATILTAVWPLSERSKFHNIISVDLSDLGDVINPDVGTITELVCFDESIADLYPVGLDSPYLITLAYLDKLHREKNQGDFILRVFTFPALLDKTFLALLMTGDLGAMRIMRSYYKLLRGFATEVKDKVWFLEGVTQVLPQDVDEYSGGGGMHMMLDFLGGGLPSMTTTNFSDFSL
# Assay: PBM E-score (8-mer binding enrichment) (E-score (-0.5 to 0.5)); higher = stronger / more preferred TF binding
# Conditions: protein concentration: 200 nM; construct: GST-full length
# Description: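 Universal 'all 10-mer' protein binding microarrays (Agilent AMADID 015681) probed with GST-tagged S. cerevisiae TFs (full-length or DBD) made by in vitro transcription/translation (PURExpress), about 100-200 nM. Bound TF was detected with fluorescent anti-GST. Each ungapped 8-mer (which stands for itself and its reverse complement) is scored by the PBM enrichment score (E-score), a modified Wilcoxon-Mann-Whitney statistic from -0.5 to +0.5, computed with the Universal PBM Analysis Suite. Scale: above 0.35 generally sequence-specific binding.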
row,Sequence,PBM E-score
1,CGCCCTAG,-0.158
2,AACCACAA,-0.077
3,ATTAAACA,-0.0789
4,ACGACACC,0.374
5,GTAAGCGA,0.388
6,ATGTACTG,-0.177
7,ACACGATA,0.15
8,CCGCATAC,0.197
9,ATGAGTGG,-0.126
10,ATGGGAGA,-0.251
11,AAGCTTCG,0.145
12,ATCTCCTG,-0.0597
13,GACGTATA,0.424
14,AGTACGTG,0.0272
15,AACGAAGG,0.401
16,CCGAGTGC,-0.0549
17,ACCACTGG,-0.0523
18,GGCTAACC,-0.0479
19,GAATGCCC,0.0462
20,ACGAGGGC,0.388
21,CGTATGTC,0.353
22,ACGTAAAA,0.268
23,AAAGAATT,-0.0689
24,ATCGCAGC,0.085
25,CACGACCA,-0.0648

row,Sequence,PBM E-score
1,GGTTACCA,0.156
2,GAAAACGA,0.263
3,CCCGCAAG,-0.239
4,ATACGGCC,0.416
5,ATTACGAG,0.378
6,TGTATAAA,0.156
7,TAAGAAGA,0.11
8,CTTTACGC,0.332
9,GCCACAGA,-0.149
10,CGTCGTAC,0.474
11,ATTTAACA,0.0412
12,CTTCGTCA,-0.0302
13,GGACGGGA,-0.0849
14,AATACGTC,0.0421
15,ATCATACC,-0.02
16,CGTTCCCC,0.333
17,CGGAAGAG,-0.146
18,AAACGGAT,0.37
19,CTGGGTGC,-0.106
20,CTGACGTA,0.164
21,CCCTATCA,-0.325
22,ACGAGTAC,0.419
23,GTACGGCA,0.364
24,CCTATACC,0.167
25,GGCTTTTA,-0.157

row,Sequence,PBM E-score
1,CTTACGCC,0.0225
2,GGGTTCAA,-0.157
3,CTCCTTAC,0.112
4,AAGTTATT,0.045
5,ACGACGGC,0.333
6,AGTCAAGG,-0.208
7,AGTTATAC,0.333
8,CGGACGAG,-0.165
9,ATATAAGA,0.22
10,CCACTTCG,0.0558
11,CATACCCC,-0.0287
12,AGTCCTCA,-0.296
13,GACGATCA,-0.0322
14,AACGTTCA,0.212
15,AAGGTGGC,-0.0337
16,AGGAACGA,0.449
17,CCTTAGCA,-0.336
18,CACGAGAG,0.0635
19,AACGATAC,0.413
20,AGCGATAA,0.0894
21,GGCAGTTA,-0.21
22,GACGAAAC,0.251
23,CCGGAACA,-0.189
24,CCGAGGGC,0.094
25,AACGATTA,0.364

row,Sequence,PBM E-score
1,CTTGGATA,-0.103
2,GTAAACGA,0.491
3,ATTCTAAC,-0.125
4,GCGTAGAA,0.0848
5,TACCATGA,-0.108
6,CTGTACTC,0.00852
7,CAGAATTA,-0.0215
8,GAACGACC,0.429
9,AACGAGGA,0.428
10,CGTACGAC,0.449
11,ATCGCATA,0.318
12,AGACGATC,-0.0293
13,CACAGGGA,-0.233
14,AGTACGGC,0.299
15,ACACGATG,0.166
16,ATTGTATC,-0.2
17,ACCCTGGA,-0.0506
18,ACGTATCA,0.254
19,AGAACGAC,0.391
20,AAAGAAGG,-0.138
21,GATACGCC,0.189
22,AATGGGCA,-0.00586
23,AGCAGAGG,-0.293
24,ACCGAAGG,0.0458
25,ATATACTC,-0.0113

row,Sequence,PBM E-score
1,AGCGTACA,0.301
2,CCCAAACG,0.431
3,CATATAAG,0.17
4,CAACGATA,0.228
5,CACAAACG,0.387
6,GTTCTCTA,0.102
7,AGCGTACC,0.212
8,GCGTCGCA,0.19
9,AAAGCATG,-0.169
10,ATTACGAC,0.348
11,CCGTACTA,0.282
12,CGGGGTCA,0.117
13,CTGGCTCC,-0.252
14,ACGAGTAG,0.368
15,CATCCTAC,-0.0778
16,ACCACCTG,-0.0336
17,AAGGACAT,0.0482
18,CGTTCCGA,0.361
19,CCTATGGC,-0.195
20,GTACGGTA,0.365
21,ATTAGCCG,0.0535
22,CCGTAACA,0.22
23,CATCGTTA,0.324
24,CGCTTACC,0.301
25,CCAATGGC,-0.226

row,Sequence,PBM E-score
1,ACACACTC,-0.042
2,CTGTCGAA,-0.181
3,ACTGTGCG,0.134
4,ACCACCTC,-0.111
5,GGCTCGTA,0.472
6,AGCGAGCT,0.225
7,ACATAGTG,-0.128
8,ATCGAAGC,-0.00965
9,CTCTCCTA,0.0887
10,AACGACCG,0.403
11,AGCGAGAG,0.229
12,CGCCTTGC,-0.288
13,CAAACGAC,0.464
14,TGCGGCAA,-0.127
15,ACTATGAA,-0.0506
16,ACGAGTCA,0.249
17,GCACGCGA,-0.0589
18,CCTGAACG,0.394
19,GACGAGTC,0.0657
20,AGGTCGTC,0.0416
21,CCTTAACA,-0.0468
22,GATACGGC,0.324
23,GCCGTTCA,0.31
24,ACCCTCGT,0.419
25,AACCTCGC,0.0636

row,Sequence,PBM E-score
1,AGGGCTAC,-0.113
2,CACTCGTC,0.0141
3,GGATACGA,0.463
4,ACGAAGGG,0.287
5,ACTTACGC,-0.0998
6,AGGTCGTA,0.451
7,ATTGAACA,-0.0652
8,CAAGGTTA,0.0313
9,CGTAGTAG,0.108
10,ACGAGCCC,0.358
11,GGTAAACA,0.111
12,AAACGAGC,0.489
13,AGATACGG,0.307
14,AGTCGTAC,0.452
15,AGTAAACC,-0.0507
16,CACGACTC,0.0449
17,CCTGCTTC,-0.109
18,CCGTTTAA,0.466
19,AAACGAAA,0.46
20,CGTATAAG,0.481
21,ACTAAACG,0.463
22,ATACGGGC,0.426
